Experimental data: PubChem BioAssay AID1159580 (chemical genetic matrix, 2015)
Values joined by “and” are separate entries in the source; they are usually repeats but may differ in a detail not shown here. Equal entries are not always repeated. Screen size: about 5,500 compounds; about 2,000 (36%) were called active. About 18% were inconclusive and are not listed. Rule as the data show it: active = normalized growth mostly below about 0.91 (no sharp cut-off); inconclusive = no clear call, values can overlap the other calls; inactive = mostly above about 0.92. The list shows a part of the results.

Experiment: chemical genetic growth profiling, strain panel (AID 1159580);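 also: tested at 20 µM; growth read once vehicle control cultures reached saturation at 30 °C; 1 = growth at the plate median or of vehicle wells; lower values mean less growth of the strain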
Conditions: growth OD

Measured: normalized growth

NCCNC(=O)c1ccc(Cl)cc1
inactive: S. cerevisiae deletion strains, locus YAL040C, strain CLN3, hits give low values 1.07 | S. cerevisiae deletion strains, locus YBR021W, strain FUR4, hits give low values 0.997 | S. cerevisiae deletion strains, locus YBR229C, strain ROT2, hits give low values 0.994 | S. cerevisiae deletion strains, locus YCL029C, strain bik1, hits give low values 0.986 | S. cerevisiae deletion strains, locus YCL061C, strain MRC1 (second series), hits give low values 0.997 | S. cerevisiae deletion strains, locus YDL035C, strain GPR1, hits give low values 0.997 | S. cerevisiae deletion strains, locus YDL074C, strain BRE1, hits give low values 1.05 | S. cerevisiae deletion strains, locus YDL101C, strain DUN1, hits give low values 0.994 | S. cerevisiae deletion strains, locus YDL134C, strain PPH21, hits give low values 0.98 | S. cerevisiae deletion strains, locus YDL185W, strain tfp1, hits give low values 0.984 | S. cerevisiae deletion strains, locus YDL192W, strain arf1, hits give low values 0.973 | S. cerevisiae deletion strains, locus YDR101C, strain arx1, hits give low values 1.03 | S. cerevisiae deletion strains, locus YDR150W, strain NUM1, hits give low values 0.998 and 0.995 | S. cerevisiae deletion strains, locus YDR162C, strain NBP2, hits give low values 0.984 | S. cerevisiae deletion strains, locus YDR318W, strain mcm21, hits give low values 0.987 | S. cerevisiae deletion strains, locus YDR363W, strain ESC2, hits give low values 1.01 | S. cerevisiae deletion strains, locus YDR388W, hits give low values 0.98 | S. cerevisiae deletion strains, locus YDR502C, strain sam2, hits give low values 1 | S. cerevisiae deletion strains, locus YEL061C, strain CIN8, hits give low values 0.99 | S. cerevisiae deletion strains, locus YER002W, strain NOP16, hits give low values 1.02 | S. cerevisiae deletion strains, locus YER110C, hits give low values 0.959 | S. cerevisiae deletion strains, locus YER155C, strain BEM2, hits give low values 0.999 | S. cerevisiae deletion strains, locus YER167W, strain BCK2, hits give low values 0.99 | S. cerevisiae deletion strains, locus YGL078C, strain dbp3, hits give low values 0.961 | S. cerevisiae deletion strains, locus YGL086W, strain mad1, hits give low values 1.01 | S. cerevisiae deletion strains, locus YGL248W, strain PDE1, hits give low values 0.996 | S. cerevisiae deletion strains, locus YGR078C, strain PAC10, hits give low values 1.03 and 0.988 | S. cerevisiae deletion strains, locus YGR135W, strain pre9, hits give low values 0.948 | S. cerevisiae deletion strains, locus YGR252W, strain gcn5, hits give low values 0.931 | S. cerevisiae deletion strains, locus YHR030C, strain SLT2, hits give low values 0.987 | S. cerevisiae deletion strains, locus YHR079C, strain IRE1 (second series), hits give low values 0.991 | S. cerevisiae deletion strains, locus YHR094C, strain hxt1, hits give low values 0.986 | S. cerevisiae deletion strains, locus YHR129C, strain ARP1, hits give low values 0.998 | S. cerevisiae deletion strains, locus YHR200W, strain rpn10, hits give low values 0.983 | S. cerevisiae deletion strains, locus YIL066C, strain RNR3, hits give low values 0.998 | S. cerevisiae deletion strains, locus YIL073C, strain SPO22, hits give low values 0.94 | S. cerevisiae deletion strains, locus YIL125W, strain kgd1, hits give low values 0.988 | S. cerevisiae deletion strains, locus YIR030C, strain dcg1, hits give low values 0.982 | S. cerevisiae deletion strains, locus YJL095W, strain BCK1, hits give low values 1.02 | S. cerevisiae deletion strains, locus YJL134W, strain LCB3, hits give low values 0.991 | S. cerevisiae deletion strains, locus YJL168C, strain set2, hits give low values 0.984 | S. cerevisiae deletion strains, locus YJL187C, strain SWE1 (second series), hits give low values 1 | S. cerevisiae deletion strains, locus YJR043C, strain POL32, hits give low values 1.02 | S. cerevisiae deletion strains, locus YJR075W, strain HOC1, hits give low values 0.999 | S. cerevisiae deletion strains, locus YKL009W, strain mrt4, hits give low values 0.969 | S. cerevisiae deletion strains, locus YKL068W, hits give low values 0.989 | S. cerevisiae deletion strains, locus YKL085W, strain MDH1 (second series), hits give low values 1 | S. cerevisiae deletion strains, locus YKL085W, strain MDH1, hits give low values 1 | S. cerevisiae deletion strains, locus YKL190W, strain CNB1, hits give low values 0.998 | S. cerevisiae deletion strains, locus YKR001C, strain vps1, hits give low values 0.993 | S. cerevisiae deletion strains, locus YLR039C, strain RIC1, hits give low values 1.04 | S. cerevisiae deletion strains, locus YLR058C, strain SHM2, hits give low values 0.988 | S. cerevisiae deletion strains, locus YLR102C, strain apc9, hits give low values 0.976 | S. cerevisiae deletion strains, locus YLR262C, strain YPT6, hits give low values 0.996 | S. cerevisiae deletion strains, locus YLR268W, strain sec22, hits give low values 0.992 | S. cerevisiae deletion strains, locus YLR330W, strain CHS5, hits give low values 0.999 | S. cerevisiae deletion strains, locus YLR342W, strain FKS1 (second series), hits give low values 0.984 | S. cerevisiae deletion strains, locus YLR371W, strain rom2, hits give low values 0.991 | S. cerevisiae deletion strains, locus YLR418C, strain cdc73, hits give low values 0.975 | S. cerevisiae deletion strains, locus YML016C, strain PPZ1, hits give low values 0.991 | S. cerevisiae deletion strains, locus YML032C, strain rad52, hits give low values 0.984 | S. cerevisiae deletion strains, locus YML124C, strain tub3, hits give low values 0.99 | S. cerevisiae deletion strains, locus YMR078C, strain ctf18, hits give low values 0.967 | S. cerevisiae deletion strains, locus YMR223W, strain ubp8, hits give low values 0.958 | S. cerevisiae deletion strains, locus YMR263W, strain SAP30, hits give low values 1.01 and 0.997 | S. cerevisiae deletion strains, locus YMR307W, strain GAS1, hits give low values 0.984 and 0.965 | S. cerevisiae deletion strains, locus YNL067W, strain RPL9B, hits give low values 1.01 | S. cerevisiae deletion strains, locus YNL128W, strain TEP1, hits give low values 0.984 and 0.991 | S. cerevisiae deletion strains, locus YNL175C, strain NOP13, hits give low values 0.99 | S. cerevisiae deletion strains, locus YNL197C, strain WHI3, hits give low values 0.992 | S. cerevisiae deletion strains, locus YNL224C, strain SQS1, hits give low values 0.999 | S. cerevisiae deletion strains, locus YNL233W, strain BNI4, hits give low values 1.02 | S. cerevisiae deletion strains, locus YNL250W, strain rad50, hits give low values 0.942 | S. cerevisiae deletion strains, locus YNL271C, strain bni1, hits give low values 0.983 | S. cerevisiae deletion strains, locus YNL298W, strain CLA4, hits give low values 0.96 | S. cerevisiae deletion strains, locus YNL307C, strain MCK1, hits give low values 0.981 | S. cerevisiae deletion strains, locus YNL322C, strain KRE1, hits give low values 1.01 | S. cerevisiae deletion strains, locus YNR052C, strain pop2, hits give low values 0.974 | S. cerevisiae deletion strains, locus YOL006C, strain TOP1, hits give low values 1.08 | S. cerevisiae deletion strains, locus YOL012C, strain htz1 1.91 | S. cerevisiae deletion strains, locus YOL147C, strain pex11, hits give low values 0.985 | S. cerevisiae deletion strains, locus YOR061W, strain CKA2, hits give low values 0.992 | S. cerevisiae deletion strains, locus YOR069W, strain VPS5, hits give low values 0.984 | S. cerevisiae deletion strains, locus YOR083W, strain WHI5 (second series), hits give low values 0.99 | S. cerevisiae deletion strains, locus YOR136W, strain idh2, hits give low values 0.993 | S. cerevisiae deletion strains, locus YOR144C, strain elg1, hits give low values 0.983 | S. cerevisiae deletion strains, locus YOR184W, strain ser1, hits give low values 0.968 | S. cerevisiae deletion strains, locus YOR316C, strain cot1, hits give low values 0.981 | S. cerevisiae deletion strains, locus YPL055C, strain LGE1, hits give low values 1.01 | S. cerevisiae deletion strains, locus YPL241C, strain CIN2, hits give low values 0.997 | S. cerevisiae deletion strains, locus YPR119W, strain clb2, hits give low values 0.977 | S. cerevisiae deletion strains, locus YPR141C, strain kar3, hits give low values 0.978 | S. cerevisiae deletion strains, locus YPR163C, strain tif3, hits give low values 0.987 | S. cerevisiae deletion strains, locus YPR167C, strain met16, hits give low values 0.973 | S. cerevisiae deletion strains, strain wtn01, hits give low values 0.968 | S. cerevisiae strains, strain wild type, hits give low values 0.998
